# How the values were obtained:
# Test in all cases: PBM binding z-score (relative to random genomic background probes); higher = stronger binding; sequences stand for … in GC…GCGATTGACAGCGTAGAATGAAGG
# [1] = tested on: PPARg:RXRa DBDmut IVT, anti-RXR (DBD mutation: RXRa K156A/R161A, NR concentration 270 nM, RXRa partner concentration 90 nM)
# Procedure, shortened: (§1)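 For binding z-scores, the reference was random background probes on custom Agilent 4×180K protein-binding microarrays. These arrays were incubated 1 h with ligand-free nuclear receptor dimers in PBS pH 7.4, 2% milk, 0.02% Triton X-100, 1 mM DTT, 0.2 mg/mL BSA and 0.4 mg/ml salmon testes DNA. Fluorescence was scanned after antibody detection of each partner (one per run) and regression-normalized.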
# [2] = tested on: PPARg:RXRa IVT, anti-PPARg (NR concentration 270 nM, RXRa partner concentration 90 nM)
# Procedure, shortened: as §1
# [3] = tested on: PPARg DBDmut:RXRa IVT, anti-PPARg (DBD mutation: PPARg1 K132A/R137A, NR concentration 270 nM, RXRa partner concentration 90 nM)
# Procedure, shortened: as §1
# [4] = tested on: PPARg DBDmut IVT, anti-PPARg (DBD mutation: PPARg1 K132A/R137A, NR concentration 270 nM)
# Procedure, shortened: as §1
# [5] = tested on: PPARg homodimer (NR concentration 180 nM)
# Procedure, shortened: as §1
# [6] = tested on: PXR:RXRa (NR concentration 270 nM, RXRa partner concentration 90 nM)
# Procedure, shortened: as §1
# [7] = tested on: PXR homodimer (NR concentration 270 nM)
# Procedure, shortened: as §1
# [8] = tested on: RARa:RXR (NR concentration 270 nM, RXRa partner concentration 90 nM)
# Procedure, shortened: as §1
# [9] = tested on: RARa homodimer (NR concentration 270 nM)
# Procedure, shortened: as §1
# [10] = tested on: RARb:RXRa (NR concentration 270 nM, RXRa partner concentration 90 nM)
# Procedure, shortened: as §1
# [11] = tested on: RARb homodimer (NR concentration 270 nM)
# Procedure, shortened: as §1
# [12] = tested on: RARg:RXRa (NR concentration 270 nM, RXRa partner concentration 90 nM)
# Procedure, shortened: as §1
# [13] = tested on: RARg homodimer (NR concentration 270 nM)
# Procedure, shortened: as §1
# [14] = tested on: RXRa DBDmut IVT, anti-RXR (DBD mutation: RXRa K156A/R161A, NR concentration 90 nM)
# Procedure, shortened: as §1
# [15] = tested on: RXRa homodimer (NR concentration 180 nM)
# Procedure, shortened: as §1
# [16] = tested on: THRa:RXRa (NR concentration 90 nM, RXRa partner concentration 90 nM)
# Procedure, shortened: as §1
# [17] = tested on: THRa homodimer (NR concentration 90 nM)
# Procedure, shortened: as §1
# [18] = tested on: VDR homodimer (NR concentration 270 nM)
# Procedure, shortened: as §1
Sequence,PBM binding z-score [1],PBM binding z-score [2],PBM binding z-score [3],PBM binding z-score [4],PBM binding z-score [5],PBM binding z-score [6],PBM binding z-score [7],PBM binding z-score [8],PBM binding z-score [9],PBM binding z-score [10],PBM binding z-score [11],PBM binding z-score [12],PBM binding z-score [13],PBM binding z-score [14],PBM binding z-score [15],PBM binding z-score [16],PBM binding z-score [17],PBM binding z-score [18]
CGAACTAGGTCAGAACAGGAAAGTGAAGGATGAT,7.16,6.78,2.1,0.812,0.835,0.0929,-0.161,0.482,-0.00201,2.72,1.61,2.35,2.9,0.506,1.07,1.29,0.124,-0.115
CAAACTAGGTCCAGGTCAAAGTCGGTTTGTGCCA,3.43,3.67,0.261,-0.192,1.29,2.57,0.685,2.22,0.417,2.9,3.03,2.6,2.27,1.62,2.37,3.31,2.79,2.49
CGAACGAGGGGATGAGTTGATAGCAAATGCCGAT,0.602,0.068,0.241,0.151,0.0087,-0.392,0.00406,-0.399,0.243,-0.301,-0.429,-0.0531,0.201,0.534,0.0402,-0.246,-0.206,0.579
GGAACGAGGGCAAGTTGATAGTAGAGTTTGATGG,3.65,2.79,0.241,-0.486,0.584,0.965,1.17,0.509,0.408,2.76,1.75,1.54,2.17,2.51,0.814,1.36,0.454,2.31
CCTATTTGTTGACCATAAGGGCAACCGAAGCTCG,0.427,0.84,0.694,0.679,1.94,1.09,0.998,1.35,1.45,1.72,2.18,0.901,1.09,0.849,0.768,1.78,1.89,0.782
CTAGACAGGTGAGAAGGTAACTCAGCCTCGATTA,0.878,0.891,0.184,-0.714,0.258,-0.111,0.0997,-0.121,-0.138,0.44,0.253,0.538,0.499,-0.295,0.228,0.0525,-0.0949,-0.377
GCTTGTAGATCAAGGTTACGAAAGACTAAGCTAA,1.65,1.67,-0.122,-0.483,0.354,0.724,-0.00407,1.23,0.273,0.947,0.837,0.713,0.558,0.173,1.09,1.81,0.263,-0.274
CCGACTGGGGCAAGGATACCATAACGCACAGCCA,2.53,2.44,-1.12,-0.391,0.238,-0.678,-0.593,-0.387,0.23,0.558,0.07,0.225,0.802,-0.717,0.232,-0.00683,0.154,-0.376
CCTACTGGGCCAAAAAAGTCATTGATGCCGATAA,3.32,2.23,-0.158,-0.274,0.205,-0.303,-0.213,-0.0727,-0.0226,0.134,-0.0259,-0.155,0.0325,-0.134,-0.184,-0.184,-0.612,-0.687
GATACAGGGTCAAGGCCAGATTACGCGTATTGAT,2.74,4.03,2.24,1.3,3.72,4.43,0.645,5.48,1.59,4.65,3.73,5.64,5.39,2.72,6.08,3.68,1.61,2.09
ATCGAAAGGTCGAAGGTGAGTTTACCCACCCGAA,0.357,2.21,0.513,0.511,1.48,4.03,1.02,4.05,0.0951,3.85,2.62,4.3,3.49,1.41,5.2,2.45,0.143,3.11
CGAACTAGGTCATTAACAGGACAGTGAATAGTAA,8.02,7.96,3.04,1.69,2.06,1.28,0.557,1.97,0.792,3.27,2.34,4.13,4.05,2.35,2.29,2.76,0.884,1.15
ATCGAAAAGTCGAGGTGAGTATAGAGAAAGGGAA,-0.205,0.704,1.25,-0.338,0.107,-0.235,0.048,0.0313,-0.268,0.639,0.0212,0.371,0.476,-0.67,0.323,1.17,0.201,-0.198
CCATACGGGTCACGAGGTTATAGCACGACGAGCG,3.91,5.41,1.88,0.373,2.89,4.5,0.355,5.93,1.79,4.62,3.99,6.02,5.35,1.27,7.38,3.55,1.09,2.45
ATACCAAGGTGATCGTGTGGTCGTTGATACTAAC,0.658,0.953,0.0763,0.561,0.519,0.0212,-0.0663,0.0038,0.00751,0.737,0.584,0.298,0.273,0.0966,0.296,0.959,0.536,0.0513
AGAATGAGGTTGTTAAGATCAGGGAATTGCGGTC,0.255,-0.103,-0.954,-0.016,0.112,0.362,0.179,0.0989,-0.0651,0.173,0.126,0.00616,-0.0271,1.17,0.15,0.608,0.246,0.542
CCTTACGGGTCACTGACAGGTTATAGCCTTTGGA,2.98,3.74,0.266,0.106,3.2,3.83,-0.0377,4.93,0.735,3.95,3.15,5.69,4.21,2,4.83,2.9,0.294,1.14
ATCTCTAGGTAATAGTTCAGTGAATCCCGAGGAT,2.36,2.79,1.15,2.02,1.07,0.458,0.386,0.192,1.4,1.16,1.24,0.897,1.33,0.172,0.482,0.745,0.701,0.41
GCTGTTAGTTGAAAGGGCAACCGAATGATTCTCG,0.247,0.541,0.463,0.0066,1.39,0.665,0.0448,1.48,0.147,2.08,2.03,1.49,1.43,0.773,1.23,0.729,-0.379,-0.0381
TCTTGTAGATTAAGCAGGTTAAGAAAGCCTGAGT,1.64,0.902,0.0777,0.04,-0.0749,0.401,0.0794,0.419,0.0226,0.106,0.394,-0.0145,-0.457,0.673,0.377,0.509,-0.386,0.113
AGAATGAGGTTACCAAAGATCTGGGAAACGCTTG,3.41,3.25,0.193,0.0654,0.163,0.907,-0.203,1.77,-0.536,1.98,0.57,1.94,1.49,0.786,2.42,2.51,0.542,0.122
GCTGCTAGGTCAGGTTGGTCAGCTGACGGGTACG,2.92,2.16,0.00411,-0.207,1.24,0.407,-0.471,0.946,-0.516,3.17,2.62,2.79,3.56,0.752,1.09,1.81,0.492,0.505
TCATATAGGTAATACAGGAGAAAGTCGGCATCTA,4.09,2.1,1.79,0.92,0.788,0.627,0.0379,0.706,1.13,0.369,-0.136,0.519,0.598,1.48,0.686,0.0311,0.0486,0.233
TGAATGAGGTTAACGATCAGGGAACGTGGCGTCG,2.53,2.98,0.909,0.129,0.132,0.809,-0.38,2.15,-0.0277,2.01,0.791,1.96,1.19,0.898,2.81,2.52,0.403,0.222
CCGAATGGGGCAAAGGTTACCATACTCAGTACGA,2.16,4.5,0.22,0.313,1.22,2.57,0.114,3.86,0.85,2.46,2.37,3.65,1.72,0.549,4.27,1.86,-0.191,0.204
GATACAGGGTCAAGGCCAGAGTCCGCGTATTGAT,2.59,3.9,-0.201,-0.204,1.62,3.79,0.344,4.03,0.185,4.39,3.62,5.35,4.89,1.91,5.5,3.52,1.37,1.73
CGTCCACGGTCAAAGGTCAGTGAAGAGATGACGG,1.1,3.94,-0.461,-0.195,6.23,4.9,0.288,7.25,2.09,5.01,4.48,6.76,6.04,0.983,7.05,3.11,0.0529,0.561
ATCGAAAGGTCGCGAGGTGAGTATACAGAAAGGC,0.5,3.13,1.02,0.918,1.25,3.33,0.012,4.35,0.464,4.48,3.4,5.11,4.94,0.903,5.7,3.45,0.86,0.971
CCTACTGGGCCACGAAACGTCATTGATTCAGTGA,5.46,4.94,0.954,0.628,-0.288,-0.903,-0.805,-0.908,-0.363,0.0906,-0.373,-0.321,0.105,-0.404,-0.385,-0.288,-0.682,-1.01

# — the supplement of paper PMC6555819
